Screening results: PubChem, National Center for Advancing Translational Sciences (NCATS)
Pf Dd2 growth – blocks in vitro growth of P. falciparum Dd2 | P. falciparum Dd2 growth, SYBR Green, 72 h | Potency, µM (titrated, usually from 28.9 µM), without a hit: at the top dose activity, negative = inhibition, most hits filed as inhibitors | 4.3% of 120,000 active | AID 1347417; active = well fitted inhibition curve with a large enough effect;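 also: plate controls were DMSO vehicle for no effect and reference drug for full effect; nearly all actives have a fitted effect of over 65% in size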
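Infected erythrocytes (Dd2, 0.3% parasitemia, 2.5% hematocrit final) are added to compound in RPMI-1640/Albumax II medium, grown 72 h at 37C in low oxygen, then lysed with saponin/Triton-X containing SYBR Green and read by fluorescence.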
* marks the source's active call; other numbers are inactive results; i = inactive; ! = not confirmed by another sample; [ ] = remark or other dose. Many of the other results were omitted from the sample, so hits are more common in it than they were. Potency is read from the fitted curve at half-maximal effect.

SMILES	Pf Dd2 growth
O=C(NCc1nnc2cc(-c3nc(C4CC4)no3)ccn12)c1ccoc1	-22.4%
CN(C)C(=O)N1CCCC(c2nc(-c3ccccc3)no2)CCNC(=O)CC1 (stereo not given)	7.2%
Cc1cc(N2CCN(C)CC2)nc2ccc(NC(=O)Nc3ccccc3Cl)cc12	3.16µM*
COCc1cc(CC2(NCc3ccccc3O)COC2)no1	-1.3%[44.1 µM]
Cc1ccccc1OCC(=O)N1C[C@@H]2CCN(C)C[C@]2(C(=O)O)C1	6.6%
CCCn1cc(S(=O)(=O)c2ccc(OC)cc2)c(=O)c2cc(F)c(N3CCCC(C)C3)cc21 (stereo not given)	11.2µM*
O=C1CCN(C(=O)c2n[nH]c3ccccc23)CCCC(C(=O)NCc2ccccc2)CCN1 (stereo not given)	-17.6%
COc1cc(NC(=O)N2C[C@@H]3C[C@H](C2)c2ccc(NC(=O)c4ccc(F)cc4)c(=O)n2C3)cc(OC)c1	i
COc1cccc(-c2nc(-c3nnn4c3COC(c3ccc(C)cc3)C4)no2)c1OC (stereo not given)	-3.9%
CCc1cc(=O)n(CC(=O)Nc2ccc3c(c2)OCO3)c(-c2cccc(F)c2)n1	i
CCOC(=O)c1c(NC(=O)CSc2cn(CCNC(=O)c3ccccc3F)c3ccccc23)sc2c1CCCC2	-27.6%
COc1cc(OC)cc(C(=O)N2CCCC(n3cc(-c4noc(C)n4)nn3)C2)c1 (stereo not given)	i
COc1cc(CNCCSc2nnnn2C)ccc1OCc1ccc(F)cc1	i
COCCc1noc(C2CN(C(=O)C(C)C)C2)n1	11.0%
Cc1c(C(=O)Nc2cccc(C(F)(F)F)c2)oc2ccc(S(=O)(=O)N(C)C3CCCCC3)cc12	11.2µM*
CCOC(=O)c1ccc(Nc2nc3ccccc3n3c(C)nnc23)cc1	-23.5%
CCOc1ccc(OCC)c(NC(=O)C2CCCN(S(=O)(=O)c3cc(Br)cc4c3N(C(=O)CC)CC4)C2)c1 (stereo not given)	7.94µM*
CC(=O)c1ccc(N2C(=O)N(CC(=O)c3ccc(C)cc3)c3ccccc3S2(=O)=O)cc1	-21.5%
Cc1cc(=O)oc2cc(OCC(=O)Nc3ccc(O)c(C(=O)O)c3)ccc12	5.2%
Cn1c(CN2CCN(c3cnccn3)CC2)nnc1C1CC(N)C1 (stereo not given)	-3.8%
CC1(COCC2CC2)COc2ccc(C(=O)NCc3ccc4c(c3)OCO4)cc2N1 (stereo not given)	i
CCN1c2cc(C(=O)Nc3ccc(C)cc3)ccc2C(=O)N2CCCCC21 (stereo not given)	i
Cc1ccccc1-c1nn(-c2ccc(F)cc2F)cc1CN1CCCC1CCO (stereo not given)	7.94µM*
Cc1ccc(NC(=O)Cn2c(CCC(=O)O)ccc2-c2cccs2)cc1Cl	-2.6%
COCC1CN(C2CCC2)CC12CCN(C(=O)Cc1ccccc1OC)CC2 (stereo not given)	12.6µM*
SMILES	Pf Dd2 growth
Cn1ncc(N2CCC(NC(=O)c3ccsc3)CC2)cc1=O	-17.3%
CN(C)S(=O)(=O)N1CCCN(Cc2ccncc2)C(c2ccccc2)CC(=O)NCC1 (stereo not given)	10µM*
COCCN1C(=O)CC[C@]2(C(=O)NCc3cccc(F)c3)CCCC[C@@H]12	-13.0%
CCn1nccc1C(=O)N1C[C@@H](Oc2ccccc2)C[C@H]1C(=O)N1CCOCC1	2.4%
CNS(=O)(=O)c1ccc(CN2CC3(CCNCC3)CC2C(=O)O)cc1 (stereo not given)	7.3%
CNCc1cn(C[C@H]2CC3CCN2C[C@@H]3C(=O)NCc2ccc(F)cc2)nn1 (stereo not given in full)	16.5%[44.1 µM]
CN1C[C@@H](NC(=O)c2cccnc2)C[C@H]1c1nc(-c2ccncc2)no1	-28.2%[44.1 µM]
c1ccc2c(-c3nc4ccncc4[nH]3)c[nH]c2c1	12.6µM*!
COc1ccc(-n2ncc(C(=O)N3CCOCC3)c2C2CCN(C(=O)OC(C)(C)C)CC2)cc1	41.4%
COCCN1C(=O)CC[C@]2(C(=O)NC3CCCCCC3)CCCC[C@@H]12	-2.1%
C[S+](=O)([O-])c1ccc(-c2cc(C(=O)N3CCN(c4ncccn4)CC3)nn3cccc23)cc1	-24.5%
Cc1ccccc1Cn1nnc2c(=O)[nH]c(C3CCCN(C(=O)c4ccc(C(C)(C)C)cc4)C3)nc21 (stereo not given)	8.91µM*
CCN1C(=O)CCN(Cc2ccc(O)cc2)CC12CCOCC2	-7.2%
COc1ccc(C2=NOC3(CCCN(C(=O)c4ccccc4)C3)C2)cc1 (stereo not given)	14.1%
Cc1ccc(-c2ccc3nnc(CNC(=O)C4CCCCC4)n3n2)cc1	9.5%
Cc1noc([C@@H]2CC(F)(F)CN2C(=O)c2ncccc2F)n1	8.2%
Cc1ccccc1-c1nc2cnccn2c1NCCC(=O)N1CCCCC1	i
C[S+](=O)([O-])c1ccc(-c2cnc3[nH]cc(CC(=O)N4CCOCC4)c3c2)cc1	i
COCCC(=O)N1CCCC(c2nc(CCOc3cccc(C)c3)no2)C1 (stereo not given)	-8.3%
O=C(NCc1ccc(Cl)cc1)c1cnn2ncccc12	-24.5%[44.1 µM]
O=C(CCC[C@@H]1[C@H]2CCCN3CCC[C@@H](CN1C(=O)c1cccc(F)c1)[C@@H]23)NCC1CC1	-29.1%
Cc1cc(C)cc(-n2c(SCC(=O)N3CCCC3)nc3c([nH]c4ccccc43)c2=O)c1	10.2%
C[S+](=O)([O-])c1ccc(-c2nc(C(=O)N3CCOCC3)n3ccncc23)cc1	7.94µM*
CCOc1ccc(C(=O)c2cn(CC(=O)Nc3cc(OC)ccc3OC)c3cc(OC)c(OC)cc3c2=O)cc1	i
CC1(C)C[C@H](NC(=O)c2ccccc2)[C@@]2(CCC(=O)NC3CC3)CC[C@](C)(O)C[C@@H]12	-4.1%[44.1 µM]
CCC(=O)N1CCc2cc(Br)cc(S(=O)(=O)N3CCCC(C(=O)NCc4ccc(OC)cc4)C3)c21 (stereo not given)	-3.0%
CCOC(=O)c1c(C)oc2ncnc(Nc3ccc(OCC)cc3)c12	-1.3%
